From the supplement of paper PMC7335073
In all, about 4,100 sequences were measured (“relative CpG methylation activity (normalised to average over all NNNCGNNN flanks)”: median about 0.94, highest 2% from about 1.9 on). Many of the other results were omitted from the sample, so the highest values are more common in it than they were.

target: DNMT3B catalytic domain (mouse) (UniProt O88509); test: relative CpG methylation activity (normalised to average over all NNNCGNNN flanks) (relative (1 = mean)); higher = more methylation of the central CpG; details: system: in vitro, murine catalytic domain; CpG state: hemimethylated substrate pool; residues: 558-859
Sequence (O88509 558-859): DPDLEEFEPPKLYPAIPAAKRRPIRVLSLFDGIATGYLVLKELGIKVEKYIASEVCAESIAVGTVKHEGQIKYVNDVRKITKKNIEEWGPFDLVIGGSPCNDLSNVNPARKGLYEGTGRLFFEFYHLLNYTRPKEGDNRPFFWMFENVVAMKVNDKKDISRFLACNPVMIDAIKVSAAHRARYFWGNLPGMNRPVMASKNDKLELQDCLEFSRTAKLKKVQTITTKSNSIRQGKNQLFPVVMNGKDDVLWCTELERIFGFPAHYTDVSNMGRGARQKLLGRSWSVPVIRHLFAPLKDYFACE
Protocol: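 Deep enzymology: a pool of dsDNA substrates with a central CpG flanked by 10 random nucleotides on each side was methylated by the murine DNMT3A or DNMT3B catalytic domain (0.8 mM SAM, 37 °C, 60 min). Methylation was then read out by hairpin ligation, bisulfite conversion and NGS. Values are the average methylation of each NNNCGNNN context (±3 flanks; the outer flanks are random and averaged over), normalised to the overall mean, so 1 = average activity.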

Row | Sequence | relative CpG methylation activity
1 | TTTCGGGA | 1.79
2 | TTACGGGT | 1.83
3 | CAACGGGA | 1.82
4 | GACCGTCT | 0.495
5 | CGCCGTAC | 0.561
6 | GTTCGGGT | 1.37
7 | ATACGTCC | 1.54
8 | TTACGAGT | 1.74
9 | ACACGGCC | 1.94
10 | GCTCGTCA | 0.561
11 | CGACGGCG | 1.93
12 | AGTCGTCA | 0.379
13 | CCGCGGTC | 1.43
14 | TTCCGAAC | 1.89
15 | GTACGGTA | 1.61
16 | ACTCGGCA | 1.42
17 | TTCCGATC | 2.31
18 | ATTCGCAG | 0.453
19 | ATACGAGG | 1.72
20 | TTACGTAC | 1.95
21 | TACCGCTA | 0.483
22 | CGCCGTAG | 0.147
23 | TCTCGAGC | 1.53
24 | ATACGCCC | 1.69
25 | TCGCGGAC | 0.818

Row | Sequence | relative CpG methylation activity
26 | GTACGGGT | 1.85
27 | GACCGGCT | 1.19
28 | ATACGGGG | 1.61
29 | ATCCGAGC | 1.68
30 | AAACGTTA | 0.806
31 | GTCCGTCT | 0.827
32 | CTACGAAG | 1.6
33 | AAGCGTTT | 0.413
34 | GAACGGCC | 1.81
35 | GTACGAGT | 1.48
36 | ATACGAGT | 1.92
37 | TCACGAGG | 1.7
38 | GCACGTGG | 0.497
39 | GCACGGCC | 1.77
40 | CATCGAAC | 1.6
41 | ACGCGTAG | 0.632
42 | TCACGCTT | 1.36
43 | ACACGATC | 1.75
44 | TTTCGGCT | 2.04
45 | CATCGATC | 1.81
46 | TTACGATT | 2.01
47 | AACCGTCC | 0.606
48 | GAACGGCA | 1.84
49 | GGACGCGG | 0.51
50 | GGCCGTGG | 0.0382

Row | Sequence | relative CpG methylation activity
51 | GAACGTGC | 1.03
52 | GGCCGACT | 0.91
53 | TTACGTAT | 1.19
54 | ATCCGAGA | 1.4
55 | ACGCGTGG | 0.317
56 | GATCGCTG | 0.405
57 | TGACGGAT | 0.829
58 | CTTCGGGC | 2.18
59 | TATCGCAG | 0.473
60 | GTACGGGG | 1.6
61 | CTACGGTC | 1.85
62 | GTACGACT | 1.46
63 | CTTCGGCT | 1.9
64 | ACGCGATT | 1.09
65 | ATCCGGCC | 1.48
66 | TATCGAGG | 1.5
67 | AGCCGAAA | 0.798
68 | TTACGTCC | 1.93
69 | CTTCGGCG | 1.67
70 | ACACGGCA | 1.89
71 | CTCCGGCC | 1.94
72 | CTCCGCGT | 0.717
73 | CCCCGTTA | 0.69
74 | ATTCGGGC | 1.72
75 | GACCGCAA | 0.281

Row | Sequence | relative CpG methylation activity
76 | AGTCGACA | 1.24
77 | CAACGAGA | 1.94
78 | CGACGGGG | 0.808
79 | GTACGCGT | 1.4
80 | TTACGGTC | 2.02
81 | CAACGGGG | 1.39
82 | AAACGCGG | 1.24
83 | AAACGGCG | 1.68
84 | GATCGTTG | 0.455
85 | CTTCGGCA | 1.97
86 | CTCCGAGC | 2.06
87 | TTACGAGG | 1.8
88 | AGGCGCGA | 0.281
89 | TAGCGCCC | 0.741
90 | TTCCGAGT | 1.83
91 | ATACGAGA | 1.82
92 | CTACGAGC | 2.12
93 | CGACGTGC | 0.674
94 | TTTCGGCC | 1.65
95 | GATCGATC | 1.48
96 | AAACGAGA | 1.9
97 | TTACGAAA | 1.78
98 | CTGCGGAA | 0.922
99 | CTCCGGGC | 2.05
100 | ATACGAAT | 1.64

Row | Sequence | relative CpG methylation activity
101 | ATCCGAGT | 1.37
102 | GTACGTAC | 1.42
103 | GTTCGGCT | 1.75
104 | TTACGGTA | 2.02
105 | TTACGGGC | 2.03
106 | TTACGAGA | 1.84
107 | GTACGATT | 1.75
108 | GTCCGATG | 1.16
109 | GAACGAGA | 1.76
110 | CTGCGCCA | 1.17
111 | ATCCGAAC | 1.63
112 | ACCCGATT | 1.41
113 | CAACGGCC | 1.93
114 | CGGCGCTA | 0.358
115 | ACGCGCGA | 0.411
116 | AAACGGCA | 1.91
117 | CAACGGCA | 1.74
118 | TAACGATA | 1.81
119 | GTGCGAAA | 1.05
120 | CTCCGGCA | 1.88
121 | ACACGGGC | 1.54
122 | TCACGAGA | 1.96
123 | CAACGCGA | 0.965
124 | TTTCGGCG | 1.79
125 | CCCCGAGC | 1.93

Row | Sequence | relative CpG methylation activity
126 | GTCCGATC | 1.77
127 | TTACGCCG | 1.59
128 | TTACGGGG | 2
129 | GAGCGTAT | 0.648
130 | CTACGAGA | 1.96
131 | TGACGGCG | 1.63
132 | TTCCGAGC | 1.9
133 | AAACGGCT | 1.82
134 | ACCCGAGC | 1.75
135 | CTTCGGGT | 1.33
136 | CTACGGTA | 1.81
137 | ACGCGTTG | 0.312
138 | TTACGTTG | 1.29
139 | TTACGATA | 1.94
140 | ATACGAGC | 1.87
141 | TAACGAGA | 1.72
142 | AAGCGTTC | 0.586
143 | CTACGAGT | 1.96
144 | CTACGACG | 1.81
145 | ACGCGTGA | 0.523
146 | GAACGCGG | 0.853
147 | CTACGAAC | 1.91
148 | TCACGACC | 1.17
149 | GTACGAGC | 1.83
150 | GTACGATC | 1.73

Row | Sequence | relative CpG methylation activity
151 | CTACGATT | 1.83
152 | ACTCGGCC | 1.62
153 | CGCCGGTC | 1.23
154 | ATACGGGC | 1.93
155 | ACACGGCT | 1.89
156 | CAGCGACC | 0.972
157 | ACTCGGCT | 1.95
158 | TTACGGGA | 1.92
159 | CACCGGCC | 1.34
160 | ACACGCTG | 1.11
161 | CTACGAGG | 1.68
162 | CGTCGATA | 1.84
163 | TACCGGCC | 1.52
164 | AGACGGCC | 1.71
165 | ACACGGCG | 1.6
166 | TTTCGGGT | 2.02
167 | TTCCGAGG | 1.42
168 | GTTCGGGC | 1.53
169 | CTACGGGC | 1.75
170 | TTCCGAAT | 1.58
171 | GATCGAAC | 1.16
172 | TCCCGAGG | 1.3
173 | GCGCGCCA | 0.631
174 | GCCCGACG | 1.16
175 | CGACGGCA | 1.82
